Sampled rows, rich in hits. Any-hit rate of the full collection: about 7.9%.
PLAP activator: human PLAP activation | purified PLAP enzyme, luminescent substrate read-out; stronger effect = higher value | activation fold at 20 µM | 96,000 tested, 1.2% active; in the data active means activation fold above about 2
M1 antag: blocks the rat M1 muscarinic receptor response to acetylcholine. P08482. 64,000 tested, 3.4% active. CHO-M1 cells, Fluo-4 calcium, ACh EC80 antagonist mode; stronger effect = lower value. B-score at 10 µM;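 active means calcium fluorescence response, raw or row-and-column corrected B-score, differing from the plate sample mean either way at a set confidence level, mostly lower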
HER2 expr 66K: inhibitors of human Her2 kinase expression | SKBR-3 HER2 protein level, AlphaScreen, 18-24 h; stronger effect = lower value | HER2 level % of control, % at 10 µM | 65,000 tested, 0.69% active | AID 645;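 active means HER2 level under 5% of the carrier-only control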;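 further: 100% = DMSO carrier and 0% = 500 nM PU-H71 HSP90 inhibitor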
Cav3 T inh: blocks human Cav3.2 T-type calcium channel. Cav3.2-expressing cells, Fluo-4 calcium fluorescence FDSS; stronger effect = lower value. B-score at 10 µM. AID 449739. 100,000 tested, 4% active. O95180;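 active means single-dose well whose peak fluorescence ratio is a statistical outlier from its plate by either plate-standardised score or position-corrected B-score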
M1 agonist: activates the M1 muscarinic receptor | 64,000 tested, 3% active | B-score at 10 µM | AID 626 | CHO-M1 cells, Fluo-4 calcium fluorescence, agonist mode; stronger effect = higher value;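 active means fluorescence rise, raw or as B-score row- and column-corrected plate score, outside the 99.7% band of its plate's samples, either direction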
M1 ag confirm: rat M1 muscarinic agonism, confirmation; shares compounds with M1 agonist; 1,700 tested, 19% active; AID 1488; CHO-M1 cells, Fluo-4 calcium fluorescence, agonist mode; actives lie on both sides; fluorescence change (max-min) at 10 µM;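 active means fluorescence change differs from the solvent-only DMSO control mean at a set confidence level in both duplicate runs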;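 further: an EC20 dose of acetylcholine follows compound addition during the same imaging run; raw fluorescence intensity difference in instrument units with no normalization to controls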
M4 ag counter: counter-screen for M1 agonists: activity at rat M4 receptor. shares compounds with M1 agonist. CHO M4/Gqi5 cells, Fluo-4 calcium fluorescence, agonist mode; actives lie on both sides. fluorescence change (max-min) at 10 µM. AID 1741. 1,700 tested, 9% active;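 active means fluorescence change differing from the plate's solvent-only control wells at 99.7% confidence in both duplicates, whether higher or lower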
* = called active by the depositor.

How did O=C(NCCc1cccc(Cl)c1)c1cccnc1 do in these assays?
PLAP activator: 1.2; M1 antag: -4.4*; HER2 expr 66K: 101; Cav3 T inh: -1; M1 agonist: 11*; M1 ag confirm: -1.5; M4 ag counter: -21

Results for CCOC(=O)C(C#N)(Cc1cc(OC)cc(OC)c1)Cc1cc(OC)cc(OC)c1 ?
Cav3 T inh: -2.2

What do the screens show for `O=C(Cc1cccs1)Nc1cccc(C(=O)Nc2ccco2)c1`?
PLAP activator: 0.6; M1 antag: -0.43; HER2 expr 66K: 75; Cav3 T inh: 0.18; M1 agonist: 5.5*; M1 ag confirm: -4.1; M4 ag counter: inconclusive

Results for CCN(CC(=O)Nc1c(C(=O)OC)[nH]c2ccc(Cl)cc12)c1ccc2c(c1)OCO2 ?
PLAP activator: 1.3; M1 antag: -0.22; HER2 expr 66K: 82; Cav3 T inh: -0.94; M1 agonist: -0.47

How did CCN(CC)c1ccc(Nc2nc(N3CCOCC3)c3ccccc3n2)cc1 do in these assays?
PLAP activator: 1.1; Cav3 T inh: -2.6

What do the screens show for `O=C(NCC(=O)N(Cc1cccs1)C(C(=O)NC1CCCC1)c1ccco1)c1cccs1` (centres undefined)?
PLAP activator: 1.3; M1 antag: -1.2; HER2 expr 66K: 92; Cav3 T inh: -1.3; M1 agonist: 3.2*; M1 ag confirm: -17; M4 ag counter: inconclusive

How did COc1ccc(OC)c([C@@H]2OCCC=C[C@H]2C)c1 do in these assays?
Cav3 T inh: 1.8

How did O=C(NCC(=O)N(c1ccccc1)C(C(=O)NC1CCCCC1)c1ccncc1)c1ccco1 (centres undefined) do in these assays?
PLAP activator: 1.1; M1 antag: -0.025; HER2 expr 66K: 99; Cav3 T inh: 0.83; M1 agonist: 2.5*; M1 ag confirm: -11; M4 ag counter: inconclusive

How did CC1CCc2ccccc2N1C(=O)c1cccs1 (centres undefined) do in these assays?
PLAP activator: 0.8; M1 antag: 0.26; HER2 expr 66K: 93; Cav3 T inh: -1.2; M1 agonist: 0.72

What do the screens show for `COc1cccc(OCCn2cc(C(=O)c3ccco3)c3ccccc32)c1`?
PLAP activator: 1.2; M1 antag: -0.058; HER2 expr 66K: 84; Cav3 T inh: -1.8; M1 agonist: 5*; M1 ag confirm: -19; M4 ag counter: -39

Results for O=C(Nc1ccc2[nH]c3c(c2c1)CCCC3)c1ccco1 ?
PLAP activator: 1.3; M1 antag: -0.16; HER2 expr 66K: 71; Cav3 T inh: -1.1; M1 agonist: 3*

Results for O=C(NCC1CCCO1)c1ccccc1-c1nc(-c2ccccc2)no1 (centres undefined) ?
PLAP activator: 1.4; M1 antag: 0.1; HER2 expr 66K: 102; Cav3 T inh: -0.53; M1 agonist: 2.4*; M1 ag confirm: -15; M4 ag counter: inconclusive

What do the screens show for `CCOc1ccc(S(=O)(=O)NCc2ccncc2)cc1`?
PLAP activator: 0.9; Cav3 T inh: -0.03

How did CCOc1ccc(S(=O)(=O)N2CCN(c3ccccc3OC)CC2)c2cccnc12 do in these assays?
PLAP activator: 1.4; M1 antag: -0.52; HER2 expr 66K: 95; Cav3 T inh: 0.041; M1 agonist: 5.2*; M1 ag confirm: -16; M4 ag counter: -49

How did CCCOC(=O)c1ccc(Oc2c(-c3ccc(O)cc3O)n[nH]c2C)cc1 do in these assays?
PLAP activator: 1.8; M1 antag: 1.3; HER2 expr 66K: 102; Cav3 T inh: -3; M1 agonist: -0.32

Results for CC1(C)c2[nH]c3ccccc3c2C[C@H]2C(=O)N(Cc3ccc(F)cc3)C(=O)N21 ?
Cav3 T inh: -0.42

What do the screens show for `Cc1ccc(/C(O)=C2\C(=O)C(=O)N(CCCN(C)C)C2c2ccccn2)cc1` (centres undefined)?
M1 antag: -0.78; HER2 expr 66K: 74; M1 agonist: 0.014

What do the screens show for `Fc1ccc(-c2nnc3ccc(N4CCc5ccccc5C4)nn23)cc1`?
PLAP activator: 1.4; M1 antag: -0.28; HER2 expr 66K: 78; Cav3 T inh: 0.72; M1 agonist: -0.95

How did COc1ccccc1NC(=O)COC(=O)c1ccc(S(=O)(=O)NCc2ccco2)cc1 do in these assays?
PLAP activator: 1.1; M1 antag: -0.7; HER2 expr 66K: 106; Cav3 T inh: -0.18; M1 agonist: -0.89
